# Measured values reported in the supplement of paper PMC12350171.
# Structures can show the parent of a compound that is named as a salt.
# System: Haemophilus parainfluenzae
# Test: growth AUC normalised to DMSO control (fraction of control); higher = less growth inhibition, active = hit call of the paper
# Conditions: 20 µM;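 active = AUC significantly below DMSO controls by Student t-fit with adjusted P under 0.01; inactive = not significantly reduced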
# How it was run: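 Hemin and NAD were added to the medium for Haemophilus parainfluenzae. All pathogens, after two anaerobic passages, were inoculated at a starting OD578 of 0.01 into pre-reduced mGAM plates with 20 μM compound and 1% DMSO under breathable seals, and OD578 was read hourly for 24 h in three biological replicates. AUC of each growth curve was obtained with the trapezoidal rule up to the exponential-to-stationary transition and normalised to DMSO controls from the same plate.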
row,Structure (SMILES),growth AUC normalised to DMSO control
1,CN1Cc2c(N)cccc2C(c2ccccc2)C1 (centres undefined) [Nomifensine maleate],0.915 (inactive)
2,CN(C)CCOC(C)(c1ccccc1)c1ccccn1 (centres undefined) [Doxylamine succinate],0.989 (inactive)
3,CN(C)CCC=C1c2ccccc2C=Cc2ccccc21 [Cyclobenzaprine hydrochloride],0.893 (inactive)
4,CO[C@H]1C[C@H](O[C@H]2[C@H](C)[C@@H](O[C@@H]3O[C@H](C)C[C@H](N(C)C)[C@H]3OC(C)=O)[C@@H](C)C[C@@]3(CO3)C(=O)[C@H](C)[C@@H](OC(C)=O)[C@@H](C)[C@@H](C)OC(=O)[C@@H]2C)O[C@@H](C)[C@@H]1OC(C)=O [Troleandomycin],0.921 (inactive)
5,CN(C)CCOC(c1ccccc1)c1ccccc1.Cn1c(=O)c2[nH]c(Cl)nc2n(C)c1=O [Dimenhydrinate],0.901 (inactive)
6,CCN[C@H]1C[C@H](C)S(=O)(=O)c2sc(S(N)(=O)=O)cc21 [Dorzolamide hydrochloride],1.03 (inactive)
7,C[C@@H](c1ncncc1F)[C@](O)(Cn1cncn1)c1ccc(F)cc1F [Voriconazole],0.977 (inactive)
8,CNCCCC1c2ccccc2C=Cc2ccccc21 [Protriptyline hydrochloride],0.977 (inactive)
9,Cn1c(=O)c2c(ncn2C)n(C)c1=O [Caffeine],1.04 (inactive)
10,CNCCCC12CCC(c3ccccc31)c1ccccc12 [Maprotiline hydrochloride],0.979 (inactive)
11,CN(C)CCC(c1ccc(Br)cc1)c1ccccn1 (centres undefined) [Brompheniramine maleate],1.04 (inactive)
12,CC(CN1c2ccccc2Sc2ccccc21)N(C)C (centres undefined) [Promethazine hydrochloride],0.954 (inactive)
13,CCCNC(C)C(=O)Nc1ccccc1C (centres undefined) [Prilocaine hydrochloride],1.01 (inactive)
14,Cc1cccn2c(=O)c(-c3nnn[nH]3)cnc12 [Pemirolast potassium],0.933 (inactive)
15,"CN1CCc2c(c3ccccc3n2Cc2ccccc2)C1 [Mebhydroline 1,5-naphtalenedisulfonate]",0.932 (inactive)
16,CC(C)NNC(=O)c1ccncc1 [Iproniazide phosphate],1.04 (inactive)
17,N=C(N)NC(=O)Cc1c(Cl)cccc1Cl [Guanfacine hydrochloride],1.01 (inactive)
18,O=C(CCCCC(=O)Nc1c(I)cc(I)c(C(=O)O)c1I)Nc1c(I)cc(I)c(C(=O)O)c1I [Iodipamide],1.01 (inactive)
19,C[C@]12CC[C@@H]3c4ccc(O)cc4CC[C@H]3[C@@H]1CCC2=O [Estrone],0.966 (inactive)
20,O=C(O)COCCN1CCN(C(c2ccccc2)c2ccc(Cl)cc2)CC1 (centres undefined) [Cetirizine dihydrochloride],0.943 (inactive)

row,Structure (SMILES),growth AUC normalised to DMSO control
1,"C[C@H]1C[C@@H]2[C@H]([C@@H](O)C[C@@]3(C)[C@H]2CC[C@]3(O)C(=O)CO)[C@@]2(C)C=CC(=O)C=C12 [Methylprednisolone, 6-alpha]",0.996 (inactive)
2,CC(=O)c1ccc2c(c1)N(CCCN(C)C)c1ccccc1S2 [Acetopromazine maleate salt],0.95 (inactive)
3,CN1CCCN(C(c2ccccc2)c2ccc(Cl)cc2)CC1 (centres undefined) [Homochlorcyclizine dihydrochloride],0.942 (inactive)
4,CC1CNc2c(cccc2S(=O)(=O)N[C@@H](CCCNC(=N)N)C(=O)N2CC[C@@H](C)C[C@@H]2C(=O)O)C1 (some centres undefined) [Argatroban],1.04 (inactive)
5,Clc1ccc(COC(Cn2ccnc2)c2ccc(Cl)cc2Cl)c(Cl)c1 (centres undefined) [Miconazole],0.997 (inactive)
6,COC(=O)[C@H]1[C@H]2C[C@@H]3c4[nH]c5cc(OC)ccc5c4CCN3C[C@H]2C[C@@H](OC(=O)c2cc(OC)c(OC)c(OC)c2)[C@@H]1OC [Reserpine],1.07 (inactive)
7,CC(=O)[C@H]1CC[C@H]2[C@@H]3CCC4=CC(=O)CC[C@]4(C)[C@H]3CC[C@]12C [Progesterone],1.03 (inactive)
8,O=C(N/N=C/c1ccc([N+](=O)[O-])o1)c1ccc(O)cc1 [Nifuroxazide],0.532 (active)
9,CSc1ccc2c(c1)N(CCC1CCCCN1C)c1ccccc1S2 (centres undefined) [Thioridazine hydrochloride],0.72 (active)
10,Cn1ccnc1S [Methimazole],1.02 (inactive)
11,C=C1c2cccc(O)c2C(O)=C2C(=O)[C@]3(O)C(O)=C(C(N)=O)C(=O)[C@@H](N(C)C)[C@@H]3[C@@H](O)[C@H]12 [Methacycline hydrochloride],0.0347 (active)
12,CN1CCN2c3ncccc3Cc3ccccc3C2C1 (centres undefined) [Mirtazapine],1.49 (inactive)
13,CC(COc1ccccc1)NC(C)C(O)c1ccc(O)cc1 (centres undefined) [Isoxsuprine hydrochloride],0.939 (inactive)
14,O=C1CCc2cc(OCCCCc3nnnn3C3CCCCC3)ccc2N1 [Cilostazol],1.26 (inactive)
15,Nc1nc(=O)c2nc(CNc3ccc(C(=O)N[C@@H](CCC(=O)O)C(=O)O)cc3)cnc2[nH]1 [Folic acid],0.978 (inactive)
16,COCC(=O)Nc1c(I)c(C(=O)NCC(O)CO)c(I)c(C(=O)N(C)CC(O)CO)c1I (centres undefined) [Iopromide],1.03 (inactive)
17,CC1=C(/C=C/C(C)=C/C=C/C(C)=C/C(=O)O)C(C)(C)CCC1 [Retinoic acid],0.995 (inactive)
18,CC[N+](CC)(CC)CCC(O)(c1ccccc1)C1CCCCC1 (centres undefined) [Tridihexethyl chloride],1.05 (inactive)
19,Nc1ccc(S(=O)(=O)c2ccc(N)cc2)cc1 [Dapsone],1 (inactive)
